# Values joined by “and” are separate entries in the source; they are usually repeats but may differ in a detail not shown here. Identical values can stand only once. Inconclusive results are not listed. Active and inactive are the calls of the source. How the source made its calls: active means hit-call score of the fitted dose curve at least 0.9, where 1 is the maximum; inconclusive means response in the unintended direction; inactive means score below 0.9.
# Target: rat Opioid Receptor, Non-selective Binding, Oprm1 (gene 25601) (UniProt P33535)
# Experiment: NVS_GPCR_rOpiate_NonSelective: NovaScreen (NVS) G Protein-Coupled Receptor Assay for rat Opioid Receptor, Non-selective Binding (AID 2283318)
# How it was run: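 Filter-based radioligand displacement using rat forebrain membrane preparations, measured 1.5 h post-dosing. Single-concentration duplicate screen at 25 uM, follow-up in concentration series; activity taken as signal loss relative to DMSO.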
# Sequence of rat Opioid Receptor, Non-selective Binding, Oprm1 (gene 25601) (P33535 whole entry, looked up): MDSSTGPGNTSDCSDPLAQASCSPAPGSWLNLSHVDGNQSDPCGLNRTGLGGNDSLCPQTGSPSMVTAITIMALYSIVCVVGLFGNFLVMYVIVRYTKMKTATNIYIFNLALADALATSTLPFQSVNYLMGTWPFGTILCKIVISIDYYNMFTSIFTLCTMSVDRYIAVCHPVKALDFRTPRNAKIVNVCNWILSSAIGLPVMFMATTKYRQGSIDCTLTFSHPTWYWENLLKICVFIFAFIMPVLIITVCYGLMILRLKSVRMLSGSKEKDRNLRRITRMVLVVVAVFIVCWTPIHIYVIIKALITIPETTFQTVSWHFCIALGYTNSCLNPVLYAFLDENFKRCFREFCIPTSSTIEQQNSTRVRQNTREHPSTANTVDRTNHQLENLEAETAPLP
SMILES,AC50,outcome
C#C[C@]1(O)CC[C@H]2[C@@H]3CCc4cc(O)ccc4[C@H]3CC[C@@]21C,20.5 µM (active),
O=C(c1ccc(OCCN2CCCCC2)cc1)c1c(-c2ccc(O)cc2)sc2cc(O)ccc12,3.64 µM (active),
CC/C(=C(\c1ccccc1)c1ccc(OCCN(C)C)cc1)c1ccccc1,,inactive

# Target: Sodium channel protein type 1 subunit alpha (Rattus norvegicus) (UniProt P04774)
# Experiment: NVS_IC_rNaCh_site2: NovaScreen (NVS) Ion Channel Assay for rat Sodium Channel, Site 2 (NaCh) (AID 2283322);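 further: hit means loss of radioligand binding signal relative to DMSO so AC50 marks displacement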
# How it was run: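 Initial duplicate single-point testing at 25 uM, followed by concentration-response runs for actives. Binding of radioligand to rat forebrain membranes quantified after 1 h via filter-based radiodetection.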
SMILES,outcome,AC50
C#C[C@]1(O)CC[C@H]2[C@@H]3CCc4cc(O)ccc4[C@H]3CC[C@@]21C,inactive,
O=C(c1ccc(OCCN2CCCCC2)cc1)c1c(-c2ccc(O)cc2)sc2cc(O)ccc12,,0.869 µM (active)
CC/C(=C(\c1ccccc1)c1ccc(OCCN(C)C)cc1)c1ccccc1,,1.56 µM (active)

# Target: rat Thyrotropin Releasing Hormone Receptor (TRH), Trhr (gene 25570) (UniProt Q01717)
# Experiment: NVS_GPCR_rTRH: NovaScreen (NVS) G Protein-Coupled Receptor Assay for rat Thyrotropin Releasing Hormone Receptor (TRH) (AID 2283329);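 further: hit means lower bound tracer signal versus DMSO baseline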
# How it was run: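 Rat forebrain membranes; radioligand displacement at TRH receptor by filter-based scintillation counting, read 4 h after dosing. Duplicate single-point screen at 25 uM, actives rerun in concentration series; loss of signal relative to DMSO.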
# Sequence of rat Thyrotropin Releasing Hormone Receptor (TRH), Trhr (gene 25570) (Q01717 whole entry, looked up): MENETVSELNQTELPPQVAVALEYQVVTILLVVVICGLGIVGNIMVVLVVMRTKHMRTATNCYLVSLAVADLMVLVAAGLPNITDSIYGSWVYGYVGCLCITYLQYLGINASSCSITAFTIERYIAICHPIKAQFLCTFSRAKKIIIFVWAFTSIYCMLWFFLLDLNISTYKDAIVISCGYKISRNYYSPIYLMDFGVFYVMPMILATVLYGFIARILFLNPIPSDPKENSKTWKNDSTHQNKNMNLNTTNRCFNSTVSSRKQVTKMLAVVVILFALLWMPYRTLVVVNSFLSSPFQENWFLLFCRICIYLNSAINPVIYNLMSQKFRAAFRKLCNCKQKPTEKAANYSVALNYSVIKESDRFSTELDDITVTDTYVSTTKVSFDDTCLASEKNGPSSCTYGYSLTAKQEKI
SMILES,outcome,AC50
C1CCCNCC1,inactive,
CC(C)(C)c1cccc(O)c1,inactive,
O=Cc1ccccc1O,inactive,
CCCCCCCCCCCCS,,0.929 µM (active)
CCCc1ccc(N)cc1,inactive,
O=S(=O)(O)c1cc(S(=O)(=O)O)c2c(N=Nc3ccccc3)c(O)ccc2c1,inactive,
CCc1cccc(O)c1,inactive,
CC(=O)N(C)C,inactive,
O=C(c1ccc(OCCN2CCCCC2)cc1)c1c(-c2ccc(O)cc2)sc2cc(O)ccc12,inactive,
NC(N)=S,inactive,
CC(=O)c1ccc2ccccc2c1,inactive,
CCO[Si](CC)(OCC)OCC,inactive,
CCC(C)(C)C1CCC(OC)CC1 (stereo unspecified),inactive,
CCCCCC(=O)O[C@]1(C(C)=O)CC[C@H]2[C@@H]3CCC4=CC(=O)CC[C@]4(C)[C@H]3CC[C@@]21C,inactive,
CC12CCC(C1)C(C)(C)C2O (stereo unspecified),inactive,
CCCCCCCCOS(=O)(=O)O,inactive,
CC(C)C(=O)c1ccccc1,inactive,
c1coc(CNc2ncnc3nc[nH]c23)c1,inactive,
OCC=Cc1ccccc1,inactive,

# Target: human Peripheral-type Benzodiazepine Receptor (PBR), TSPO (gene 706) (UniProt P30536)
# Experiment: NVS_MP_hPBR: NovaScreen (NVS) Membrane Protein Assay for human Peripheral-type Benzodiazepine Receptor (PBR) (AID 2283331);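 further: hits reduce radioligand binding relative to DMSO baseline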
# How it was run: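 Cell-free binding to human colonic membrane preparations measured by filter-based scintillation counting after 1 h. Compounds first run at 25 uM in duplicate, then concentration series for actives; signal loss against DMSO baseline.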
# Sequence of human Peripheral-type Benzodiazepine Receptor (PBR), TSPO (gene 706) (P30536 whole entry, looked up): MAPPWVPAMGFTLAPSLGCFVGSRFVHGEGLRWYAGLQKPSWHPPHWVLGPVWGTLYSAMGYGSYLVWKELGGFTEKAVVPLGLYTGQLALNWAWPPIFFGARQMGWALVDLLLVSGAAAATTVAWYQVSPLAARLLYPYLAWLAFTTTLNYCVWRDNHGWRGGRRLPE
row,SMILES,AC50
1,C#C[C@]1(O)CC[C@H]2[C@@H]3CCc4cc(O)ccc4[C@H]3CC[C@@]21C,2.52 µM (active) and 13.7 µM (active) and 11.4 µM (active)
2,COc1cc(OC)c2ccc(=O)oc2c1,12.1 µM (active)
3,O=C1OC2(c3ccc(O)cc3Oc3cc(O)ccc32)c2ccccc21,25 µM (active) and 9.1 µM (active)
4,NC(=O)c1c(Cl)cccc1Cl,3.59 µM (active)
5,C=CC(=O)OCC(CO)(COC(=O)C=C)COC(=O)C=C,11 µM (active)
6,Nc1ccc(N)c([N+](=O)[O-])c1,3.27 µM (active) and 1.74 µM (active)
7,CN1CCc2cccc3c2[C@H]1Cc1ccc(O)c(O)c1-3,1.83 µM (active)
8,CCCCCCOc1ccc(O)cc1,7.77 µM (active)

# Test system: not listed separately
# Experiment: NVS_IC_rCaBTZCHL: NovaScreen (NVS) Ion Channel Assay for Calcium Channel, Type L, Benzothiazepine Site (CaBTZCHL) (AID 2283337)
# How it was run: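 Benzothiazepine-site binding was assessed in a tissue-derived, cell-free rat cortical membrane system. After 1.5 h exposure, radioactivity retained on filters was quantified by scintillation; positive and negative controls accompanied every plate.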
SMILES,outcome,AC50
Cc1ccc(C(C)(C)O)cc1,inactive,
O=C1OC2(c3ccc(O)cc3Oc3cc(O)ccc32)c2ccccc21,inactive,
CCCCCC1C(=O)CCC1CC(=O)OC (stereo unspecified),inactive,
O=C(c1ccc(OCCN2CCCCC2)cc1)c1c(-c2ccc(O)cc2)sc2cc(O)ccc12,inactive,
C=C1CC/C=C(\C)CC[C@@H]2[C@@H]1CC2(C)C,inactive,
Nc1ccc(N)c([N+](=O)[O-])c1,inactive,
CC/C(=C(\c1ccccc1)c1ccc(OCCN(C)C)cc1)c1ccccc1,,938 nM (active) and 874 nM (active)
CC(=O)OC(C)(C)C1CC=C(C)CC1 (stereo unspecified),inactive,
